For 40 sequences, RUNX1 binding intensity results are on record in the supplement of paper PMC10681739.
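Also: Full-length recombinant human ETS1 or RUNX1 bound to double-stranded 36-bp genomic probes on microarrays, detected by protein-specific primary antibody and Alexa488 secondary, spot fluorescence as median of four replicate spots.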

Sequence of RUNX1 (Q01196 whole entry): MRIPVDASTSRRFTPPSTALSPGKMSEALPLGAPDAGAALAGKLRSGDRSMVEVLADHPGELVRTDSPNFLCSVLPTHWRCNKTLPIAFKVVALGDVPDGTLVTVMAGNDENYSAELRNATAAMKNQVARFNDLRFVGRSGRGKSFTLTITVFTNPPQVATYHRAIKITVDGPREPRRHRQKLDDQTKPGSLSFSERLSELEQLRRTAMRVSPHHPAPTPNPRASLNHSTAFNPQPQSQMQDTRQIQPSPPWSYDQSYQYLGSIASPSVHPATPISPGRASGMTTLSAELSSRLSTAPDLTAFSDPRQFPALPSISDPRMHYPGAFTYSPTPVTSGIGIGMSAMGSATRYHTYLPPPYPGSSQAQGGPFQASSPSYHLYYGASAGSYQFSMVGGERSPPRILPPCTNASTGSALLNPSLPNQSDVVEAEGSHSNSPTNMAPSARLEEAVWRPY

The experiment has as its target RUNX1 (UniProt Q01196). Briefly: RUNX1 binding intensity (PBM fluorescence) in presence of ETS1, normalised to RUNX1-only experiment (arbitrary fluorescence units); higher = stronger binding. The conditions noted are these: RUNX1 concentration 2 nM; ETS1 concentration 25 nM. On the procedure: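 Cooperative gcPBM on 36-bp genomic probes with neighbouring ETS1 and RUNX1 sites. Recombinant human RUNX1 (2 nM) was incubated alone or with ETS1 (25 nM) and detected with anti-RUNX1 antibody plus Alexa488 secondary. Values are medians over 4 replicate spots; the RUNX1+ETS1 data were normalised to the RUNX1-only data. The probes sit in constant array flanks that are not printed.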
As to GATTTGTCACAGGAAGTACCCACAGGCCAAGAAGTG, the RUNX1 binding intensity is 1260. Consider ACTGCTTGATTTTCAGGAAGTGGTAAAGTGGCAGGT, for which the RUNX1 binding intensity worked out at 957.

GCAGTGCAGGAAGTGCTTTGTGTGGTACAATCCCAA: the RUNX1 binding intensity came out at 1030.

With GCGCGGCCCGGAAGGGGGTAACCGCTGAGTCTTTGA, the RUNX1 binding intensity worked out at 1010. CCGCCACCGGAAGCGCCCTCCTAATCCCCGCAGCGC: the RUNX1 binding intensity was found to be 1920. As for TACAATTCGCACCGGAACTTGCGGCCCGGCTTCATT, the RUNX1 binding intensity is 963. Take TGGTGCCAAACATCCGCTAGCCACAGAAAAACCGAC: the RUNX1 binding intensity was 1640. On to GACTCTTCCGGCCCAGAGCTTTCGGAGTGCGGTTGC, for which the RUNX1 binding intensity amounted to 2130. Consider TGCAGCTTCCTGTCTGAGGCTTTGTGGTCCTTTCAT, for which the RUNX1 binding intensity came to 2480.

GCACACCGGAACTCACACCTGAAACCACAGAACCAA: the RUNX1 binding intensity was 5220.

Turning to CAGCAGAGGCGCGGATGTGGTTAAACGAGTGCCGTC, the RUNX1 binding intensity came out at 3670. As for TGGACGTAACACTCAGGAAGTGGTCAACCTTGCTGC, the RUNX1 binding intensity was determined as 1340. With CCCGCTGTCACTTCCTGCTTCCCTCCCGCACACGTG, the RUNX1 binding intensity came out at 3690.

On to AGCTTGCTTCCTGTCCCCAAAACCCACAGCACACGG, for which the RUNX1 binding intensity was 2590. To CTCACTCATCTGACTTCCTGCGGTTTACGACAACAG belongs 17400.

Take CGGCTAGGAAATAAAGAGCCTTCTCTCCGCGGTAGG: the RUNX1 binding intensity was determined as 2200. As to TACACTCCCACATCCGCTGCGGCGCAACTCACAACA, the RUNX1 binding intensity was 6980.

With TGCCACCTGCTTCCTGCCTGTGTAGCCACAAGGGAC, the RUNX1 binding intensity came out at 1600. Regarding GTGGGTTTAGGATATGGGTGTGGTTTCTAATTGTCT, the RUNX1 binding intensity stood at 1020.

TTATGCCTCAGGATGAACGAACCTCAAACACCCAGG: the RUNX1 binding intensity is 858. In the case of GTGGGGGTGACAGGATGCGGGTAGAGGGCTCAGCCA, the RUNX1 binding intensity was found to be 1460. On to TTTTTTCCGCCTGTAGGGTCACATTGTGGTTGATTG, for which the RUNX1 binding intensity is 1790. Then AACAGTTGCATAGGAAGTGGTCAGCTCTCCTCCACC, with 999; and GCTCCCTGGACAGGATGTGGTGCCGAGTAAACAGCT, with 1410. Then GAGAGAGGCAGGAAGTGTTGTGGTTATTGTTTGAGC, with 2210; and CTCCTTCCTGTGTGTTACTCTTAAAAACCACAGAGG, with 3040; and CAGCGGAAGAAAGACCTGCCACCTCCACCACAAAGA, with 925.

For the sequence GGCAAACAGGAAACACTCCCAGGGCTGTGGGCTCCT, the RUNX1 binding intensity was found to be 1150. In the case of GTTGGGCTTTGAGGATGTGGGTTCTAGAAGTTTACA, the RUNX1 binding intensity stood at 1050.

CCTCCCTGAGGGGGAAGTGGTTTTTGAGTCTGAGTC: the RUNX1 binding intensity turned out to be 1020. For the sequence TTGAATATGAAAGGAAGTGGTTAGGTGATGTGTTCT, the RUNX1 binding intensity turned out to be 1350. As for CCCACCCAGGAAGCCGTCCTAACCACAACAGCCCTC, the RUNX1 binding intensity was 6790. To GAATGGCGGATGTGGCTGGGGAGAGAAAGCCGCAGA belongs 2610; to CAGGAGCAGTGTAGAGGAAGTGGTTTCCATCACGGA, 1410.

CCCGGCCCAGGAAACTTCAGACTTCACCGCAGCTTC: the RUNX1 binding intensity was 1030. For the sequence GTGGGGCAGGATGTGCTTGCCTGGCTGCGGTTGGAC, the RUNX1 binding intensity was 2230.

Take GGGAGGCCCCATCCTGTGTGGCTGTGGCTTTTGCCT: the RUNX1 binding intensity stood at 1020. On to CCCCTACTTCCCTTTTTGCTGGGCCGCAGTTTCGGT, for which the RUNX1 binding intensity was found to be 2220. For the sequence AGAGCGAGGAGGACTTCCTGCGGCAGGTCGGCGTGA, the RUNX1 binding intensity is 1080. Turning to AGACCCGGATATGCGCCGGGGACCCCCAGACCGCGC, the RUNX1 binding intensity is 969.
